Data as given in the supplement of paper PMC10849652.
The full data set covers some 7,900 targets. This sample favours those with a hit. About 0.6% of all pairs of compound and target were hits.

How the values were obtained:
Experiment in all cases: log2 fold change, soluble protein after heating vs DMSO (PISA); higher = thermal stabilisation; K562 cells, 10 uM, 30 min; active = over 0.2 and 3.5 SD of the protein, either way, in both replicates (recomputed)
saracatinib = compound: CN1CCN(CCOc2cc(OC3CCOCC3)c3c(Nc4c(Cl)ccc5c4OCO5)ncnc3c2)CC1 [saracatinib]
How it was run: (§1)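 For each measurement, 10 μM compound was applied for 30 min to K562 cells at 2×10^6 cells/mL. Aliquots were heated for 3 min across 48°C-58°C, pooled, and extracted in PBS with 0.5% NP-40 at 4°C; the supernatant after 21,000xg for 90 min was soluble protein. This was quantified by TMTpro 16plex LC-MS/MS with channel sums equalised, and thermal stability was reported relative to control samples from duplicates, on a log2 fold-change scale.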

sotrastaurin = compound: CN1CCN(c2nc(C3=C(c4c[nH]c5ccccc45)C(=O)NC3=O)c3ccccc3n2)CC1 [sotrastaurin]
How it was run: as §1

alvocidib = compound: CN1CC[C@H](c2c(O)cc(O)c3c(=O)cc(-c4ccccc4Cl)oc23)[C@H](O)C1 [alvocidib]
How it was run: as §1

Tubastatin A = compound: CN1CCc2c(c3ccccc3n2Cc2ccc(C(=O)NO)cc2)C1 [Tubastatin A]
How it was run: as §1

[1] = compound: CNC(=O)C1=CC=CC=C1NC2=NC(=NC=C2Cl)NC3=C(C=C(C=C3)N4CCOCC4)OC
How it was run: as §1

defactinib = compound: CNC(=O)c1ccc(Nc2ncc(C(F)(F)F)c(NCc3nccnc3N(C)S(C)(=O)=O)n2)cc1 [defactinib]
How it was run: as §1

rucaparib = compound: CNCc1ccc(-c2[nH]c3cc(F)cc4c3c2CCNC4=O)cc1 [rucaparib]
How it was run: as §1

[2] = compound: CNc1nc(-c2ccc3c(N)n[nH]c3c2)cc(N2C[C@@H](C(=O)NC3CCCCC3)CC[C@H]2C)n1
How it was run: as §1

encorafenib = compound: COC(=O)N[C@@H](C)CNc1nccc(-c2cn(C(C)C)nc2-c2cc(Cl)cc(NS(C)(=O)=O)c2F)n1 [encorafenib]
How it was run: as §1

[3] = compound: COC(=O)[C@H](CCSC)NC(=O)C1=C(C=C(C=C1)NC[C@H](CS)N)C2=CC=CC=C2
How it was run: as §1

[4] = compound: COC1=CC=C(C=C1)CN2C=CC3=C2C=C(C=C3)C(=O)NO
How it was run: as §1

filanesib = compound: CON(C)C(=O)N1N=C(c2cc(F)ccc2F)S[C@@]1(CCCN)c1ccccc1 [filanesib]
How it was run: as §1

zotarolimus = compound: CO[C@H]1C[C@@H]2CC[C@@H](C)[C@@](O)(O2)C(=O)C(=O)N2CCCC[C@H]2C(=O)O[C@H]([C@H](C)C[C@@H]2CC[C@H](n3cnnn3)[C@H](OC)C2)CC(=O)[C@H](C)/C=C(\C)[C@@H](O)[C@@H](OC)C(=O)[C@H](C)C[C@H](C)/C=C/C=C/C=C/1C [zotarolimus]
How it was run: as §1

idasanutlin = compound: COc1cc(C(=O)O)ccc1NC(=O)[C@@H]1N[C@@H](CC(C)(C)C)[C@](C#N)(c2ccc(Cl)cc2F)[C@H]1c1cccc(Cl)c1F [idasanutlin]
How it was run: as §1

alisertib = compound: COc1cc(Nc2ncc3c(n2)-c2ccc(Cl)cc2C(c2c(F)cccc2OC)=NC3)ccc1C(=O)O [alisertib]
How it was run: as §1

[5] = compound: COc1cc2nc(-c3cc(F)ccc3O)nc(N[C@@H]3CNC[C@H]3C(C)(C)O)c2cc1OC
How it was run: as §1

gefitinib = compound: COc1cc2ncnc(Nc3ccc(F)c(Cl)c3)c2cc1OCCCN1CCOCC1 [gefitinib]
How it was run: as §1

[6] = compound: COc1cccc2cc(-c3nc([C@H]4CC[C@H](C(=O)O)CC4)n4ncnc(N)c34)[nH]c12
How it was run: as §1

lapatinib = compound: CS(=O)(=O)CCNCc1ccc(-c2ccc3ncnc(Nc4ccc(OCc5cccc(F)c5)c(Cl)c4)c3c2)o1 [lapatinib]
How it was run: as §1

pictilisib = compound: CS(=O)(=O)N1CCN(Cc2cc3nc(-c4cccc5[nH]ncc45)nc(N4CCOCC4)c3s2)CC1 [pictilisib]
How it was run: as §1

Measured: log2 fold change

OGFR (UniProt Q9NZT2)
UniProt Q9NZT2, sequence (Q9NZT2 whole entry, looked up): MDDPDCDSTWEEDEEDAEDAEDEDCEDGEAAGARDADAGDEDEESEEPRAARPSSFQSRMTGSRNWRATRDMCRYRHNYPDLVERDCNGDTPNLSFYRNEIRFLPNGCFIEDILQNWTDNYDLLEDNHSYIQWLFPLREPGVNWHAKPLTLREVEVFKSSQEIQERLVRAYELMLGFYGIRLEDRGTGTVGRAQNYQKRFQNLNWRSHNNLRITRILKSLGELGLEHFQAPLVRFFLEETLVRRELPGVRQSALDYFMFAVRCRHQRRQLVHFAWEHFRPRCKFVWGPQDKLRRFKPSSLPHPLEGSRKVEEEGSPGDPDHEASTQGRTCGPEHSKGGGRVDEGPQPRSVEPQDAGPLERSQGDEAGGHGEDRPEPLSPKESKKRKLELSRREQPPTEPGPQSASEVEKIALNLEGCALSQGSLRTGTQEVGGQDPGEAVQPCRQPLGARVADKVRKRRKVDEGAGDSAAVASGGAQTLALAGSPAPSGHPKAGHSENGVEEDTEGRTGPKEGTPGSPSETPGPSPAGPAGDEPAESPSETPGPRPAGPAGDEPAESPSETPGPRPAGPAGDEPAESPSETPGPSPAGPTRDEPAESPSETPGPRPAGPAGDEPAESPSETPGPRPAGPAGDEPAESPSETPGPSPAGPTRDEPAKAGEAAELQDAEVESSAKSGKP
inactive: saracatinib -0.044 | sotrastaurin -0.146 | alvocidib -0.04 | Tubastatin A 0.089 | [1] -0.028 | defactinib -0.094 | rucaparib 0.132 | [2] 0.009 | encorafenib 0.031 | [3] -0.154 | [4] -0.005 | filanesib 0.048 | zotarolimus 0.137 | idasanutlin -0.042 | alisertib -0.157 | [5] 0.023 | gefitinib -0.015 | [6] -0.152 | lapatinib 0 | pictilisib 0.019

NCL (UniProt P19338)
UniProt P19338, sequence (P19338 whole entry, looked up): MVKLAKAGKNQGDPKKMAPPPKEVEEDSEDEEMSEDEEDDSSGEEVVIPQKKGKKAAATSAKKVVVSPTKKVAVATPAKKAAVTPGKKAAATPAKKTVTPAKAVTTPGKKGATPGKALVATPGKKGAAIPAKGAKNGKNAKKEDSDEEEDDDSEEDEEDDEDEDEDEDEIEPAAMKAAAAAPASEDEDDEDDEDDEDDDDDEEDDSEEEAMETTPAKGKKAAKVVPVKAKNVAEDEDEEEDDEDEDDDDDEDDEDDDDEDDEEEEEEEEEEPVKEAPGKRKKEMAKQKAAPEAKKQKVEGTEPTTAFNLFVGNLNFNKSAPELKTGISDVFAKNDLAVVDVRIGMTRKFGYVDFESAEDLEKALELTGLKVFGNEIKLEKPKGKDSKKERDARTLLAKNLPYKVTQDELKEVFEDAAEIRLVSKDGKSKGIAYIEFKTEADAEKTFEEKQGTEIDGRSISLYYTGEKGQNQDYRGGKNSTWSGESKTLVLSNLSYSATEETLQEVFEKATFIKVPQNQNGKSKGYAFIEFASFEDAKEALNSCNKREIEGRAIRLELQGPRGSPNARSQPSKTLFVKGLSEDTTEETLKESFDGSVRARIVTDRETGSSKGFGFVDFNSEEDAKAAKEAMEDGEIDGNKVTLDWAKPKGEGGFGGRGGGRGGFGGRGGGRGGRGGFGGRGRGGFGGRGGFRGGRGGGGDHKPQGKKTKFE
inactive: saracatinib -0.111 | sotrastaurin 0.013 | alvocidib 0.277 | Tubastatin A 0.148 | [1] -0.001 | defactinib 0.354 | rucaparib 0.387 | [2] 0.137 | encorafenib 0.257 | [3] -0.01 | [4] -0.091 | filanesib 0.454 | zotarolimus 0.026 | idasanutlin 0.274 | alisertib -0.16 | [5] -0.099 | gefitinib -0.022 | [6] -0.217 | lapatinib 0.159 | pictilisib -0.085

NMD3 (UniProt Q96D46)
UniProt Q96D46, sequence (Q96D46 whole entry, looked up): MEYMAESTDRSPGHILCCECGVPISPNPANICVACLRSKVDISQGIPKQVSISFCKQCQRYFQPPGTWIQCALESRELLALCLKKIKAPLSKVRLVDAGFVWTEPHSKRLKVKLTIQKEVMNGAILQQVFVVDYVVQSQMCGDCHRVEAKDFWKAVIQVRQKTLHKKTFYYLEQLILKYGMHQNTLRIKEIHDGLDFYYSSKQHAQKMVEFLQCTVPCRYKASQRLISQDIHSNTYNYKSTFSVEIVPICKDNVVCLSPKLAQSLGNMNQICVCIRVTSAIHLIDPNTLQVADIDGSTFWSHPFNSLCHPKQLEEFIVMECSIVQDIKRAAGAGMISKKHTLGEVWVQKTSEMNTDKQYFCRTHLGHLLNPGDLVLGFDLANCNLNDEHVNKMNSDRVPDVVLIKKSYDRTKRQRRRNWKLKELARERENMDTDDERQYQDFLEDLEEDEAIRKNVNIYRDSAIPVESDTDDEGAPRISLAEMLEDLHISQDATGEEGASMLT
inactive: saracatinib 0.043 | sotrastaurin 0.02 | alvocidib -0.012 | Tubastatin A 0.07 | [1] 0.088 | defactinib 0.06 | rucaparib -0.181 | [2] 0.003 | encorafenib 0.028 | [3] -0.052 | [4] 0.004 | filanesib -0.221 | zotarolimus 0.008 | idasanutlin -0.095 | alisertib -0.034 | [5] 0.108 | gefitinib 0.007 | [6] 0.016 | lapatinib 0 | pictilisib 0.089

NCAPD2 (UniProt Q15021)
UniProt Q15021, sequence (Q15021 whole entry, looked up): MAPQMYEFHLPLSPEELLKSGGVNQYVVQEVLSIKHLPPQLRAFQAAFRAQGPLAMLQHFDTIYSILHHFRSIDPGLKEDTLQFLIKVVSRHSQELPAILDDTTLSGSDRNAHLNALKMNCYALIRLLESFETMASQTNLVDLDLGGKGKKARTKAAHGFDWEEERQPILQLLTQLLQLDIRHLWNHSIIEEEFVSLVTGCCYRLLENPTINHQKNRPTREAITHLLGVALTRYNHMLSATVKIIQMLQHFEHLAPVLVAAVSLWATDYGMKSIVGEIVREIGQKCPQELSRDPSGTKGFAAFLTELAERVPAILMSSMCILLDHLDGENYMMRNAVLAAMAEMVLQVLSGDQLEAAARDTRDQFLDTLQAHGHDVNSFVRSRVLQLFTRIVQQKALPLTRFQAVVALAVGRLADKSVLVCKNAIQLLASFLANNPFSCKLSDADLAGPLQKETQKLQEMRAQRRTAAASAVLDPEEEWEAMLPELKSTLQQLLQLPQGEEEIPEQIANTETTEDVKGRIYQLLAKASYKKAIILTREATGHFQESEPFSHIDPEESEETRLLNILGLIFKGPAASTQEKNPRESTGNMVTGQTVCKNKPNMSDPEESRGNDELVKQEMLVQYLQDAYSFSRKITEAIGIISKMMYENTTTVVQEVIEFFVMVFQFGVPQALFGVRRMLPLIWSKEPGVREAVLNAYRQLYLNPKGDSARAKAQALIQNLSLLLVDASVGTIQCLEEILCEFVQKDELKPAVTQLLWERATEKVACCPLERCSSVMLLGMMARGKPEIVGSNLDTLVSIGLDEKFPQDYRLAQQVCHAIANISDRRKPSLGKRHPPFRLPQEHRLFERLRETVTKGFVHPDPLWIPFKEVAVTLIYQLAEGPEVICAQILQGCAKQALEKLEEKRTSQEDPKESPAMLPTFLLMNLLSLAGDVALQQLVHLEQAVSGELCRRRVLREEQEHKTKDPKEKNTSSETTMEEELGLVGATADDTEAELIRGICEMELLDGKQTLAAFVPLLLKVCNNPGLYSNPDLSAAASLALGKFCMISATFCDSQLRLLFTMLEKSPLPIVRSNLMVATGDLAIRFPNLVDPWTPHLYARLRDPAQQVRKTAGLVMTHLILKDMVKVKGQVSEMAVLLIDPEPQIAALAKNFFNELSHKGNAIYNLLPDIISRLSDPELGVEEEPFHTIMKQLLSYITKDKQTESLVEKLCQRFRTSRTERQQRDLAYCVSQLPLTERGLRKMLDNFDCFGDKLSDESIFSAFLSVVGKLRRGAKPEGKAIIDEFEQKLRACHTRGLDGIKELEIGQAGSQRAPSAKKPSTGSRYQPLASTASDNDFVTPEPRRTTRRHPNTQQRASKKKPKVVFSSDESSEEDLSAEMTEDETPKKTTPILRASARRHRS
inactive: saracatinib -0.052 | sotrastaurin -0.145 | alvocidib -0.029 | Tubastatin A 0.012 | [1] 0.111 | defactinib -0.052 | rucaparib 0.142 | [2] 0.008 | encorafenib 0.11 | [3] -0.025 | [4] 0.025 | filanesib -0.006 | zotarolimus 0.061 | idasanutlin -0.072 | alisertib -0.005 | [5] 0.092 | gefitinib 0.029 | [6] -0.138 | lapatinib -0.024 | pictilisib 0.059

MRPS35 (UniProt P82673)
inactive: saracatinib -0.18 | sotrastaurin -0.033 | alvocidib 0.01 | Tubastatin A 0.078 | [1] -0.022 | defactinib 0.043 | rucaparib 0.071 | [2] 0.062 | encorafenib 0.039 | [3] 0.007 | [4] 0.018 | filanesib 0.024 | zotarolimus 0.051 | idasanutlin -0.168 | alisertib -0.04 | [5] 0.026 | gefitinib -0.054 | [6] -0.13 | lapatinib 0.022 | pictilisib -0.021

NELFB isoform 2 (UniProt Q8WX92)
UniProt Q8WX92, sequence (Q8WX92 whole entry, looked up): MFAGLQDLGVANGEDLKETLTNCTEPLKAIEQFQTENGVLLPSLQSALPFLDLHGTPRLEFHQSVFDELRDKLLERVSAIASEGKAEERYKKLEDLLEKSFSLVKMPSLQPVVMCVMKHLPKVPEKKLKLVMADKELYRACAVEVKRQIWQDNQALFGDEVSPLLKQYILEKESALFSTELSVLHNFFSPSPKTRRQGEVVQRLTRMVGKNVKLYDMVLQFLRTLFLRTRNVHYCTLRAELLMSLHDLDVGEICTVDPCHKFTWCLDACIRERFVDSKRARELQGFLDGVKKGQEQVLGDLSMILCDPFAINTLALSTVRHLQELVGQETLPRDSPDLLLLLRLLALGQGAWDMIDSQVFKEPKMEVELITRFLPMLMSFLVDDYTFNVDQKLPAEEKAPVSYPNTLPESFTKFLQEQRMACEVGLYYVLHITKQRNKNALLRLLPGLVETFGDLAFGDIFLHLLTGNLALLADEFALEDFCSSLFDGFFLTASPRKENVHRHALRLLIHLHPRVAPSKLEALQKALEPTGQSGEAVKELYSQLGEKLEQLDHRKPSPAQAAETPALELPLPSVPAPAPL
inactive: saracatinib -0.016 | sotrastaurin -0.065 | alvocidib -0.199 | Tubastatin A 0.04 | [1] -0.026 | defactinib -0.199 | rucaparib -0.034 | [2] -0.005 | encorafenib 0.079 | [3] -0.057 | [4] 0.01 | filanesib 0.046 | zotarolimus 0.019 | idasanutlin -0.026 | alisertib -0.007 | [5] 0.085 | gefitinib -0.006 | [6] -0.02 | lapatinib -0.029 | pictilisib 0.141

NAA11 (UniProt Q9BSU3)
UniProt Q9BSU3, sequence (Q9BSU3 whole entry, looked up): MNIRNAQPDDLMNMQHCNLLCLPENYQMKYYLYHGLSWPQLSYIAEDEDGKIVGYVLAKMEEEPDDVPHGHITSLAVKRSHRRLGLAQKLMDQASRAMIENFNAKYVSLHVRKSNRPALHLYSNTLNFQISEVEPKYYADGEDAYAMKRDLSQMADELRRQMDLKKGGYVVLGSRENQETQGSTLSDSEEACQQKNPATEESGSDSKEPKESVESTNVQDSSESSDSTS
inactive: saracatinib 0.033 | sotrastaurin -0.247 | alvocidib -0.038 | Tubastatin A 0.035 | [1] -0.078 | defactinib -0.132 | rucaparib 0.135 | [2] -0.133 | encorafenib 0.022 | [3] 0.034 | [4] 0.077 | filanesib -0.026 | zotarolimus -0.022 | idasanutlin 0.037 | alisertib -0.066 | [5] 0.13 | gefitinib 0.037 | [6] 0.116 | lapatinib -0.085

NR2C2 isoform 2 (UniProt P49116)
UniProt P49116, sequence (P49116 whole entry, looked up): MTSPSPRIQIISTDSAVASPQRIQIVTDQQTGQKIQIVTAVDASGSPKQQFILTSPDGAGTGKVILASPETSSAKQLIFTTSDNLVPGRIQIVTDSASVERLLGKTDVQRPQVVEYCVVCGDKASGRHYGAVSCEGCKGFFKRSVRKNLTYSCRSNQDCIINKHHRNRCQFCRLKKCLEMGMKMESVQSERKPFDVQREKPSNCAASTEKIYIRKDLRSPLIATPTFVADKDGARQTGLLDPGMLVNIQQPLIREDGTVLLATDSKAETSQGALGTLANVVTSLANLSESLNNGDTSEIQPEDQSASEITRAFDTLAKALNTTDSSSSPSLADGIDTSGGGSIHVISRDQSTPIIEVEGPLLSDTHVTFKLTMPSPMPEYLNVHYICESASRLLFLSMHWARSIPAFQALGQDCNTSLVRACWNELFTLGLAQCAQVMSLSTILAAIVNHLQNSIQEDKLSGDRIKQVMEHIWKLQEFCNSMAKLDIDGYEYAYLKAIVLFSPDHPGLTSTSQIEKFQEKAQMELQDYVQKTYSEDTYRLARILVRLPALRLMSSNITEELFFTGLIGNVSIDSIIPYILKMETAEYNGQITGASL
inactive: saracatinib 0.052 | sotrastaurin -0.041 | alvocidib 0.077 | Tubastatin A -0.013 | [1] 0.005 | defactinib 0.001 | rucaparib 0.071 | [2] -0.044 | encorafenib 0.053 | [3] 0.028 | [4] 0.026 | filanesib 0.019 | zotarolimus 0.055 | idasanutlin 0.041 | alisertib -0.173 | [5] 0.028 | gefitinib -0.052 | [6] 0.084 | lapatinib -0.004 | pictilisib 0.019
